# In the library only some 3.5% were active in any assay of this set; here they are far more common.
# Anthrax LF inh2 = blocks Bacillus anthracis lethal factor protease; 360,000 compounds, 0.12% hits; multiplex microsphere protease cleavage assay, LF; inhibition, % at 10 µM; AID 588501; P15917; note: plate controls were buffer without enzyme for full effect and enzyme alone for no effect
# Target sequence (P15917 whole entry, looked up): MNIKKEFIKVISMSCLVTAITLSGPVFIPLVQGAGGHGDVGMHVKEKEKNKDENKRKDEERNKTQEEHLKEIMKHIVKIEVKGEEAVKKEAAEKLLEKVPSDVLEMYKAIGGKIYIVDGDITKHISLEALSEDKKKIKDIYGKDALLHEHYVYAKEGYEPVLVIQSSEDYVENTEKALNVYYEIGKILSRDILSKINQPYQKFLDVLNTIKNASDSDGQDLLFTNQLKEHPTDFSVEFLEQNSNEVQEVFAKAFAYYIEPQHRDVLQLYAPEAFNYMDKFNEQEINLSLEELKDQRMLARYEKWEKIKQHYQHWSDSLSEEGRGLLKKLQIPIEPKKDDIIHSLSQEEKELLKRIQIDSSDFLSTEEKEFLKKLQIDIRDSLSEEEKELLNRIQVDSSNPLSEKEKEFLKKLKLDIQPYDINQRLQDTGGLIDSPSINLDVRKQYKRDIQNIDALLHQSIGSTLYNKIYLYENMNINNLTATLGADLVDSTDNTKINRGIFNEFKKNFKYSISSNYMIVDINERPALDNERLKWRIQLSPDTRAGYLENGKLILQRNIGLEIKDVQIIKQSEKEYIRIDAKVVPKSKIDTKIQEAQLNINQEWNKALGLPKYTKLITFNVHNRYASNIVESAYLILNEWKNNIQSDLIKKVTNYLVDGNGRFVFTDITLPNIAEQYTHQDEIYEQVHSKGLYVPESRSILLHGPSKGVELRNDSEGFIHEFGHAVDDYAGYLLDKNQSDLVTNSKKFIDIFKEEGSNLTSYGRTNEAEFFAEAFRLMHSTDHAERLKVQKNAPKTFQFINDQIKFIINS
# BoNT A protease = BoNT A light chain protease inhibition; inhibition, % at 10 µM; multiplex microsphere protease substrate cleavage, flow cytometry; 360,000 compounds, 0.17% hits; AID 588499; note: plate controls were buffer without enzyme for full effect and enzyme alone for no effect
# Bead autofluor = flagged as autofluorescent in microsphere protease counterscreen; 360,000 compounds, 3.1% hits; compound autofluorescence counterscreen, microsphere flow cytometry; active compounds read high; fluorescence intensity (no concentration beside the values); in the data active = fluorescence intensity above about 16000; inconclusive = no clear call, values can overlap the other calls
# SARS 3CLpro inh = SARS-CoV 3CLpro protease inhibition; inhibition, % at 6 µM; AID 1706; P0C6X7; 290,000 compounds, 0.14% hits; recombinant SARS-CoV 3CLpro, quenched FRET peptide cleavage; in the data active = inhibition above about 12%
# BoNT F protease = inhibitors of Botulinum neurotoxin F light chain protease. Multiplex microsphere protease cleavage assay, flow cytometry. inhibition, % at 10 µM. 360,000 compounds, 0.22% hits. AID 588497; in the data active = inhibition above about 35%, passing the limit was not always enough; inconclusive = no clear call, values can overlap the other calls; note: plate controls were buffer without enzyme for full effect and enzyme alone for no effect
# Starred values were filed as active, the others as inactive; ? = inconclusive; / = no result given. Cut-off read from the data, not from the text of the source, unless noted: active = inhibition above about 30%; inconclusive = no clear call, values can overlap the other calls; inactive = below that.
SMILES,Anthrax LF inh2,BoNT A protease,Bead autofluor,SARS 3CLpro inh,BoNT F protease
O=C(COC(=O)COc1ccc2ccccc2c1)NCC(F)(F)F,-6.4,4.2,4574,1.6,37.0*
CN(C)S(=O)(=O)c1ccc(S(=O)(=O)NCc2ccc3c(c2)OCO3)cc1,1.8,4.0,2948,0.1,38.0*
O=C(Cn1c(C(F)(F)F)nc2ccccc21)NCCN1CCCC1,-4.7,2.7,22679*,2.9,-3.2
Cc1nc(C)c(C(=O)Nc2ccc(Oc3ccccc3)cc2)o1,0.7,3.7,19915*,-0.3,2.8
CCCCNc1cc(C)oc(=O)c1C(C)=O,-2.1,6.1,21662*,-3.9,6.0
O=C(Nc1ccn(CCCN2CCN(c3ccccn3)CC2)c(=O)n1)OCc1ccccc1,-1.4,0.3,3464,/,-1.2
CC1CCN(C(=O)CSc2nnc(-c3cccnc3)n2C2CCCCC2)CC1,-3.2,?,17010*,1.0,-9.1
O=C(CSc1nnc(-c2ccco2)o1)c1ccc(F)c(F)c1,1.2,-1.9,21701*,-3.1,0.8
O=c1[nH]c2cc3c(cc2cc1CN(Cc1ccccc1)Cc1nnnn1Cc1ccco1)OCCO3,1.6,0.7,3616,-6.9,0.5
Cc1ccc2nc(C(F)OC(F)(F)F)[nH]c2c1 (configuration not stated),-2.4,-3.0,17272*,0.3,-7.3
Cn1cccc1Cc1nnc(SCC(=O)N2CCN(c3ccccc3)CC2)n1-c1ccc(F)cc1,-2.0,?,24052*,4.1,-2.9
C(=C\CSc1ncn[nH]1)/CSc1ncn[nH]1,-1.3,4.2,20380*,2.4,8.1
COc1cccc(NS(=O)(=O)c2ccc(S(=O)(=O)N3CCOCC3)cc2)c1,-2.1,-2.7,17066*,0.8,-6.3
CCN(CC)S(=O)(=O)c1ccc(Cl)c(NC(C)=O)c1,-4.9,-1.0,3959,-4.8,0.5
Cc1csc(NC(=O)C2CCCN2C(=O)Oc2ccccc2)n1 (configuration not stated),4.0,0.4,22986*,1.5,1.2
COc1cc(C(=O)N2CCN(C(=O)C(Cc3cc(C)ccc3C)NC(C)=O)CC2)cc(OC)c1OC (configuration not stated),-2.8,2.8,22028*,-2.2,1.2
CC(C)Cc1nnc(NC(=O)c2cc(-c3ccccc3)nc3ccccc23)s1,-1.0,-0.9,16445*,3.5,-2.2
CCCCc1nc2ccccc2c(=O)n1-c1ccc(Cl)cc1[N+](=O)[O-],-0.4,?,22486*,-4.8,-0.8
Cc1csc(NC(=O)CCCSc2nc3ccccc3s2)n1,-2.7,1.3,21652*,-2.1,1.8
O=C(NCc1ccccn1)Nc1cccc(NC(=O)NCc2ccccn2)c1,-0.4,-1.7,22604*,-0.7,-2.6
Cc1nc2ccccc2n1CC(=O)NCCN1CCCC1,-0.8,0.3,9872,-4.3,5.0
Cc1ccc(-c2nc3ncccc3o2)cc1NC(=O)c1cccnc1,-0.9,-1.1,4346,5.9,-7.0
O=C(Cc1ccc(F)cc1)Nc1cccc(-c2ccc3nncn3n2)c1,-10.7,-0.4,4704,5.4,-2.3
Cc1occc1-c1nnc(SCC(=O)Nc2nc(-c3ccccc3)cs2)o1,2.6,0.1,19701*,3.5,-1.8
Cc1ccc(C(=O)CSc2nsc(C)c2C#N)cc1,0.3,0.7,2994,4.4,5.6
SMILES,Anthrax LF inh2,BoNT A protease,Bead autofluor,SARS 3CLpro inh,BoNT F protease
CCc1ccc(C(=O)CSc2n[nH]c(C)n2)cc1,-3.0,-0.6,21979*,2.1,-2.2
CCC(=NCc1cccnc1)c1c(O)n(-c2ccccc2C)c(=O)[nH]c1=O,10.4,3.3,3658,-7.4,?
Cn1c(=O)oc2cc(S(=O)(=O)NCCC(=O)N3CCN(c4ccccc4)CC3)ccc21,-2.8,-1.4,5820,-1.9,7.2
O=C(O)CSC(C(=O)Nc1ccc(Br)cc1)c1ccc(Cl)cc1 (configuration not stated),-0.4,0.7,2547,2.3,0.3
CSc1ccc(C(=S)N2CCN(Cc3ccccc3)CC2)cc1,-16.8,6.6,19865*,1.2,13.2
COc1ccc(-c2cc(C(=O)N3CCCc4ccccc43)no2)cc1OC,-1.3,0.6,22113*,3.2,0.6
CN(C)c1ccc(C(=O)Nc2ccc(S(=O)(=O)NC3=NCCCCC3)cc2)cc1,-0.6,1.2,22816*,-0.5,-0.7
Cc1cccn2c(=O)c3cc(C(=O)N4CCCCC4)sc3nc12,1.2,1.1,5332,-0.3,2.6
CC(C)OC(=O)CSc1nnc(-c2ccc(Cl)cc2Cl)n1N,-1.1,0.9,22841*,0.7,1.8
Cc1ccc(-c2csc3ncnc(Sc4nnc(CN5CCCCCC5=O)o4)c23)cc1,-3.6,0.0,16668*,0.6,-0.8
COc1cc(NC(=O)CN2CC(c3ccccc3)CC2=O)cc(OC)c1 (configuration not stated),-5.4,-0.3,5866,2.0,-0.1
Cc1c(C)n(CCc2ccccc2)c2ncnc(NN)c12,-0.1,0.1,3202,0.6,-9.2
Cc1cc(C)n(Cc2ccc(C(=O)O)cc2)n1,-3.8,-0.9,8262,1.2,-0.7
CCCC(=O)Nc1cc(-c2nn(C)c(=O)c3ccccc23)ccc1OC,?,?,?,-3.0,5.6
COc1cc(OC)cc(C(=O)N2CCC(N3CCCCCC3)CC2)c1,-1.2,-3.5,19182*,-4.8,-6.9
Nn1c(COc2ccccc2)nnc1SC(F)F,-2.8,-0.3,23749*,-8.0,-2.2
CC(OC(=O)CN1C(=O)c2ccccc2C1=O)C(=O)NC1CCCC1 (configuration not stated),-5.9,1.9,3431,-3.9,4.5
CC1SC(c2cccc(Cl)c2)NC1=O (configuration not stated),1.5,-0.6,24188*,-1.3,-2.5
CCCN(CCC)CCNC(=O)C(NS(=O)(=O)c1ccc2c(c1)CCC(=O)N2)c1ccccc1 (configuration not stated),-2.7,-1.7,23934*,-3.8,-3.8
CC(C)N=C1CC(C)(C)CC(=O)/C1=C(/O)CCCN1C(=O)c2ccccc2C1=O,-0.4,-0.6,2464,1.9,-8.0
Cc1ccc(C(C)NC(=O)c2ccco2)cc1C (configuration not stated),-0.8,-2.2,21456*,2.9,-5.6
Cc1nnc(-c2cccc(Br)c2)c2cn(-c3cccc(Br)c3)nc12,1.4,8.2,34824*,-0.2,11.9
COc1ccccc1NC(=O)c1ccc(NC(=O)CSc2nncn2C)cc1,-1.2,-0.3,2717,1.6,-0.5
COc1ccccc1CC(=O)O/N=C(\N)Cc1cccc2ccccc12,3.2,2.1,22659*,1.7,-1.2
COC(=O)c1sc2nc(N3CCCCC3)c3c(c2c1N)CCCC3,-1.0,-0.9,3233,3.2,0.1
O=c1[nH]c(C2CCCN(S(=O)(=O)c3ccccc3)C2)nc2c1nnn2Cc1ccccc1 (configuration not stated),-0.9,2.2,22466*,-2.7,1.9
Cc1cnc(NC(=O)C(C)N2C(=O)C3CC=CCC3C2=O)s1 (configuration not stated),-2.2,-2.6,17257*,-3.4,-4.5
CCCCC(=O)Nc1ncc2c(n1)CC(C)(C)CC2=O,-1.2,0.0,2364,-2.6,2.2

# From PubChem
